Test results as given in PubChem BioAssay AID2289 (National Center for Advancing Translational Sciences (NCATS), 2010).
About 3,300 (0.97%) of roughly 340,000 compounds were called active. Not shown: some 9% with an inconclusive outcome. The call rests on the fitted dose curve; in most records, active means well fitted inhibition curve with a large enough effect; inconclusive means small, poorly fitted or top-dose-only effect, or effect the other way; inactive means flat fitted curve, though single readings scatter. The list shows a part of the results.

Assay: qHTS Assay for Modulators of miRNAs and/or Inhibitors of miR-21; further: nearly all actives have a fitted effect of over 55% in size
Conditions: HeLa miR-21-FLuc reporter, luciferase luminescence, 48 h; actives lower the signal
Method in brief: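 HeLa cells endogenously expressing miR-21, stably carrying CMV-driven firefly luciferase with a downstream miR-21 binding site, 2000 cells/well. Titrations up to approximately 40 uM, 48 hours; luciferase luminescence read.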
Potency means the concentration at half of the fitted maximal effect.

Potency, active:
Cc1ccc2nc(-c3ccc(NC(=O)CN(C)S(=O)(=O)c4ccccc4)cc3)sc2c1 0.369 µM
Cc1cc2ncn(C(=O)N3CCC(C)CC3)c2cc1C 10.4 µM
CCC(CC)c1nnc(NC(=O)c2ccc3c(c2)OCO3)s1 7.36 µM
N/C(=N\OC(=O)c1ccco1)c1ccccc1 5.21 µM
NC(=O)c1cnn(-c2cc(Oc3ccccc3)ncn2)c1N 2.07 µM
O=C(c1ccc(-c2ccc([N+](=O)[O-])cc2)o1)N1CCCCC1 1.85 µM
CCNc1nc(NCC)nc(N/N=C/c2ccc(O)c(O)c2)n1 18.5 µM
CC1CCc2sc3nc(N4CCN(CCO)CC4)n4ncnc4c3c2C1 (stereo not given) 13.1 µM
CC1=NN(C(=O)c2ccc(C)o2)C(O)(c2ccccc2)C1 (stereo not given) 16.5 µM
CC(=O)N1N=C(c2ccc(C)cc2)CC1c1ccco1 (stereo not given) 16.5 µM
Cc1cccc(Nc2n[nH]c(C)c2[N+](=O)[O-])c1 0.736 µM
O=C(NC(=S)Nc1ccccc1C(=O)O)c1ccc(-c2ccc(Br)cc2)o1 11.7 µM
Cc1nn(-c2ccc(F)cc2)c(Cl)c1/C=N/NC(=O)c1cccs1 2.93 µM
c1ccc(SCc2nc3ccccc3s2)nc1 3.69 µM
c1cn2c(NC3CCCC3)c(-c3ccc(N4CCOCC4)cc3)nc2cn1 6.56 µM
c1csc(-c2nn3c(C4COc5ccccc5O4)nnc3s2)c1 (stereo not given) 16.5 µM
COc1ccc(OCc2cc(C(=O)N3CCCC(OC)C3)no2)c2ccccc12 (stereo not given) 16.5 µM
O=C1C(C=NCCN2CCOCC2)=C(O)c2ccccc21 8.26 µM
CCCc1ccc(-c2cc(NC(=O)CSc3n[nH]c(N)n3)n(-c3ccccc3)n2)cc1 18.5 µM
COc1cc(SC)ccc1C(=O)Nc1ccc(C)cc1C 1.85 µM
Brc1ccc(/C=N/Nc2ccc3ccccc3n2)cc1 2.61 µM
N#Cc1ccccc1CSc1nc2ccsc2c(=O)n1Cc1ccccn1 16.5 µM
CC(=O)c1c(C)nc(Nc2nc3ccccc3s2)nc1C 0.736 µM
CN(C)c1ccc(/C=C2\CCCCC2=O)cc1 2.07 µM
C/C(=N\N=c1/sc2ccccc2n1C)c1ccccn1 11.7 µM
CN(C)S(=O)(=O)c1cccc(NC(=O)COC(=O)c2cc3ccccc3oc2=O)c1 6.56 µM
Cn1cccc1C(=O)N/N=C/c1c(Cl)cccc1Cl 2.07 µM
Cn1cc([N+](=O)[O-])c(C(=O)Nc2ccc3nc(-c4ccccc4)[nH]c3c2)n1 14.7 µM
COc1ccc(-c2csc(N3CCSCC3)n2)cc1 10.4 µM
Cc1cc(C(=O)O/N=C(\N)c2ccncc2)ccc1[N+](=O)[O-] 2.33 µM
CCOC(=O)/C(C#N)=C/c1ccc(-c2ccccc2)o1 18.5 µM
O=C(COc1ccc(F)cc1)N1CCC(c2ccccc2)C1 (stereo not given) 13.1 µM
Cc1ccc(NC(=O)COc2ccc(Br)cc2C)cc1 9.27 µM
Cc1ccccc1NC(=O)c1ccc2[nH]c(C)c(C)c2c1 1.31 µM
O=C(OCCOc1ccccc1)c1n[nH]c2ccccc12 1.47 µM
O=C(Nc1ccc(F)cc1)c1c(Cl)nc2ccccn12 16.5 µM
O=C(Nc1cccc(F)c1)Nc1ccc2c(c1)CCC2 0.736 µM
Cc1nn(C)cc1/C=C/C(=O)c1ccc(O)cc1 13.1 µM
CC1CCC(NC(=O)CNC(=O)c2cccs2)CC1 (stereo not given) 3.29 µM
CC(C)(C)Nc1nc(-c2ccc3c(c2)CCN3C(=O)C2CC2)cs1 1.47 µM
Cc1ccc(NC(=O)c2ccc(OC(=O)COc3ccc(Cl)cc3C)cc2)cc1 1.47 µM
CNC(=O)c1c(NC(=O)c2nc3ccccc3s2)sc2c1CCC2 1.31 µM
Cc1ccccc1-c1nnc(SCC(=O)N(C)c2ccccc2)o1 16.5 µM
CC(=O)c1sc2nc(-c3ccco3)ccc2c1N 14.7 µM
CCN(CC)CCCNc1ncnc2c1cnn2-c1ccc(C)c(C)c1 6.56 µM
O=C(COc1ccc2c(c1)CCC2)N1CCc2ccccc21 3.29 µM
O=C(COc1ccccc1Cl)NC(=O)NC1CCCC1 8.26 µM
COc1ccc2nc(SCc3cccc(C)c3)nc(C)c2c1 7.36 µM
Cn1c(SCc2c(F)cccc2Cl)nnc1-c1cnccn1 4.14 µM
O=C(Nc1ccc2c(c1)CCC2)c1ccc(Br)s1 0.261 µM
Cc1ccccc1Cn1nnc(-c2ccc3c(c2)OCO3)n1 16.5 µM
CSc1ccccc1OCc1cc(C(=O)NCc2cccc(C)n2)no1 7.36 µM
CC(=O)Nc1ccc2nc(-c3cccs3)[nH]c2c1 9.27 µM
O=C(O)c1ccc(N/N=C/C(Br)=C/c2ccccc2)cc1 1.17 µM
COc1ccccc1C(=O)N=c1sc2c(C)ccc(OC)c2n1C 3.69 µM
COc1cccc(NC(=O)C(=O)NCC(c2ccc3c(c2)OCO3)N2CCN(C)CC2)c1 (stereo not given) 4.65 µM
Cc1ccc(-n2ncc3c(SCc4ccccc4)ncnc32)cc1 3.29 µM
C/C(=N\O)c1ccc(N2C(=O)C3CC=C(Cl)CC3C2=O)cc1 (stereo not given) 3.29 µM
O=C(Nc1ccccc1)c1ccc(-c2ccccc2)s1 1.85 µM
C=CCn1c(SCC(=O)NCC)nnc1-c1cc2c(s1)CCC(CC)C2 (stereo not given) 7.36 µM
CCOc1cc(CNC(=O)c2ccc(NC(=O)c3nsc4ccccc34)cc2)ccc1OC 0.585 µM
O=c1c2ccccc2nnn1CSc1nc2ccccc2[nH]1 4.65 µM
c1ccc(N2CCN(c3cnc4ccccc4n3)CC2)cc1 1.04 µM
N#Cc1c(N2CCOCC2)nsc1-c1ccc(C(F)(F)F)cc1 5.85 µM
Cc1nc2c(-c3ccccc3)c(C)nn2c(N)c1-c1ccccc1 1.85 µM
COc1ccc(NC(=O)c2ccco2)c([N+](=O)[O-])c1 7.36 µM
Cc1ccccc1OCC(=O)N1CCCc2ccccc21 14.7 µM
COc1ccc(-c2cc(=Nc3c(C)n(C)n(-c4ccccc4)c3=O)c3ccccc3o2)cc1 4.14 µM
COc1ccc(C2=NN(C(C#N)c3ccc(OC)cc3)C(c3ccccc3)C2)cc1 (stereo not given) 2.33 µM
O=C(COc1ccccc1Cl)Nc1ccc2c(c1)OCO2 1.85 µM
CSc1c(C#N)c(N)c(C#N)c2c1COC(C)(C)C2 18.5 µM
COc1cccc(N2CCN(C(=O)c3ccc4nc(N5CCC(C)CC5)sc4c3)CC2)c1 1.47 µM
O=C(CCc1ccccc1)Nc1cc2c(cc1Cl)OCCO2 2.61 µM
COc1ccc(N/C=C/C(=O)c2ccc(Cl)cc2)cc1 1.04 µM
Cc1cccc(CCNC(=O)c2ccc3c(c2)nc2n3CCOC2)c1 3.29 µM
Cc1ccc(CNC(=O)Nc2ccccc2)c(C)c1 1.65 µM
CCOC(=O)Cc1ccc2sc(-c3ccccc3)nc2c1 1.17 µM
COC(=O)c1c(-c2ccncc2)csc1NC(=O)c1ccoc1C 1.85 µM
Cc1ccc(O)c(NC(=S)NC(=O)CC(C)C)c1 5.85 µM
Cc1c(/C(O)=C2/C(=O)C(=O)N(Cc3cccnc3)C2c2cccs2)cnn1-c1ccccc1 (stereo not given) 5.21 µM
Nc1c(-c2ccc3c(c2)OCCO3)oc2ccccc2c1=O 2.93 µM
O=C1C[C@H]2[C@H](CO)[C@@H](OC(=O)c3ccc(-c4ccccc4)cc3)C[C@H]2O1 7.36 µM
NS(=O)(=O)c1ccc2nc(NC(=O)Nc3ccccc3F)sc2c1 0.329 µM
CCOC(=O)c1cn[nH]c1NC(=S)Nc1ccc(Cl)cc1 0.656 µM
COc1ccc(NC(=S)Nc2cc(C)[nH]n2)cc1Cl 18.5 µM
c1ccc(CN2CCN(c3nc4ccccc4s3)CC2)cc1 1.31 µM
CNc1nc(N2CCc3ccccc32)ncc1F 1.85 µM
Nc1cccc(C(=O)OCC(=O)c2ccccc2)c1 7.36 µM
COc1ccc(C(=O)Nc2ccccc2C(=O)O)cc1Cl 4.65 µM
Cc1ccc(SC[C@H](c2ccccc2)N2CCN(C)CCC2=O)cc1 9.27 µM
